High-throughput results from PubChem.
Platelet DG rel: platelet dense granule release activity | human platelet-rich plasma, SFLLRN dense granule ATP release, luminescence | inhibition, %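 (compounds screened at 7.5 µM in platelet-rich plasma)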 | AID 1663 | actives 0.22% (n = 300,000);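 active = mean replicate score, as percent of positive control, at or above 50; inconclusive = mean below 50 but at least one replicate at or above 50; inactive = mean and every replicate below 50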
p-CIP stab down: lowers stability of the mouse p/CIP coactivator protein | F442A p/CIP-EGFP cells, EGFP fluorescence, 16 h | decrease of EGFP signal, % at 10 µM | actives 0.01% (n = 290,000) | AID 1984;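 active = EGFP signal decrease of at least 30% at 10 µM or well 3 SD below plate mean, unless failing retest; inactive = the rest, including hits failing retest or dose response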
AHR act: human AHR activation; activation, % at 5 µM; actives 2.5% (n = 320,000); P35869; AHR-responsive luciferase reporter cells, luminescence; in the data active = activation above about 47%;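 also: 0% = vehicle wells and 100% = reference agonist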
Target sequence (P35869 whole entry, looked up): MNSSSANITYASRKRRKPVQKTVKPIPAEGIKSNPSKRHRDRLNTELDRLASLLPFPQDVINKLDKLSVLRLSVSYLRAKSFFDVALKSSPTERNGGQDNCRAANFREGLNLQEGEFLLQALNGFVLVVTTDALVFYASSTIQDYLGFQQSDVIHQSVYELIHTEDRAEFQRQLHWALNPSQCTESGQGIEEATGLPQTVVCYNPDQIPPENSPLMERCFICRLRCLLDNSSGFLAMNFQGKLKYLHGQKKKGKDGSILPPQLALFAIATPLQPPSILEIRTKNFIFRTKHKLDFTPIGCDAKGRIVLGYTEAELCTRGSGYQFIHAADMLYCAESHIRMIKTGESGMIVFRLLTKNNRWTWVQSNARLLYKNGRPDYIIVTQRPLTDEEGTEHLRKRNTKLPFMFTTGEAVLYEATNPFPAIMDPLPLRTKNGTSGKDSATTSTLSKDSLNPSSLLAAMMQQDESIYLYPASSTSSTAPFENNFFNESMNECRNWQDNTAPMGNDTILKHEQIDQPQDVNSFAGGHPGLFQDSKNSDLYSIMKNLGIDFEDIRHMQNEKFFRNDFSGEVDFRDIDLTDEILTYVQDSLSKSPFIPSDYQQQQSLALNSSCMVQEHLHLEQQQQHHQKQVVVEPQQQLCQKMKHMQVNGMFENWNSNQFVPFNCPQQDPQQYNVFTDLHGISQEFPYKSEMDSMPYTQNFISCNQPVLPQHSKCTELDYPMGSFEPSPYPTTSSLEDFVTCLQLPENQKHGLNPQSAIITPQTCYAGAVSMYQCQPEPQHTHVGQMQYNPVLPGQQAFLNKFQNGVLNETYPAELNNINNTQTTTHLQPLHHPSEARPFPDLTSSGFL
HIF act: HIF pathway transcriptional activation; U2OS HRE-luciferase reporter, luminescence; normalized: DMSO 0%, desferrioxamine 100%; activation, % at 7.5 µM (by protocol); actives 0.32% (n = 300,000);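 active = mean activation of at least 10% of the iron chelator positive control signal, with at least half of replicates also reaching 10%; inconclusive = mean and replicate majority disagree about reaching 10%; inactive = mean and most replicates under 10%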
PolyA inh: inhibitors of polyadenylation in S. cerevisiae | actives 0.02% (n = 300,000) | activity score, % at 12 µM | AID 1875 | S. cerevisiae SKY197-pL101 polyadenylation reporter, beta-gal luminescence; efflux-impaired pdr1/pdr3 knockout yeast; score 100 = 6 SD above DMSO;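 active = lowest replicate activity score at least 50, where 100 means six control SD above control mean; inconclusive = lowest score under 50 but half or more replicates reach 50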;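 also: yeast exposed to compound for 9 h at 30 °C; higher score means more reporter readthrough which indicates perturbed polyadenylation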
Active calls of the source: *; u = inconclusive; x = no result shown. Most compounds without a hit are left out; they make up all but 2.8% or so of the library.

SMILES | Platelet DG rel | p-CIP stab down | AHR act | HIF act | PolyA inh
CCN(CC)S(=O)(=O)c1ccc2nc(NC(=O)c3cccs3)sc2c1 | 5 | -9 | 72* | 2 | -12
COc1ccc(N2CCN(C(=O)COC(=O)c3ccc(C)o3)CC2)cc1 | 2 | x | -2 | 0 | 5
O=C(NNC(=O)c1ccccc1Br)c1ccc(Cl)cc1 | 9 | 19 | 0 | 12* | 18
COc1ccccc1OCCn1cc(/C=N/NC(=O)c2ccncc2)c2ccccc21 | 4 | -11 | 30 | 0 | -1
CCN(CC)c1ccc(/C=N/NC(=O)c2c[nH]c3ccccc23)cc1 | -5 | -9 | 50* | 1 | -11
CCOC(=O)c1c(C)n(OCc2ccccc2)c2ccc3nonc3c12 | 12 | 5 | 4 | 0 | -19
COc1cccc(Nc2nc(-c3cccc(N4C(=O)c5ccccc5C4=O)c3)cs2)c1 | 14 | -82 | 46 | 1 | 8
O=C(CSc1nc2ccccc2c(=O)n1-c1ccccc1Cl)NCC1CCCO1 (centres undefined) | x | x | 0 | x | x
O=C(Nc1ccc(-c2cnco2)cc1)c1ccc(Cl)cc1 | x | 4 | -6 | x | -16
CCOc1ncccc1C(=O)Nc1ccccc1F | 9 | 6 | -1 | 0 | -9
COc1ccc(NC(=O)Cc2ccccc2)cn1 | -21 | -12 | 3 | 0 | -3
CCC(C)(C)NC(=O)C1CCCN(S(=O)(=O)c2ccc3c(c2)CC(C)N3C(=O)C2CC2)C1 (centres undefined) | 4 | 2 | 1 | 1 | -3
Cc1ccc(NC(=S)N/N=C2\CC(C)(C)Oc3ccc(O)cc32)cc1 | -1 | -4 | 70* | 0 | -11
COc1ccc(C)cc1Nc1nc(N)c2cc(OC)c(OC)cc2n1 | 5 | 2 | 62* | -2 | 2
Cc1nc2nc(SCC(=O)c3cccc([N+](=O)[O-])c3)[nH]c2cc1Br | 1 | -3 | 57* | 1 | -4
CC(=O)Nc1ccc(N(C(=O)c2ccco2)C(C(=O)NC2CCCC2)c2ccncc2)cc1 (centres undefined) | -2 | 1 | -1 | 0 | 2
Cc1ccc(C(=O)COC(=O)c2cccc([N+](=O)[O-])c2)s1 | x | x | 0 | x | x
Cc1c(C)c2c(C)nn(-c3ccccc3)c2[nH]c1=O | -5 | 2 | 96* | 0 | 1
c1ccc(CSc2ccc(-c3ccc4c(c3)OCO4)nn2)cc1 | -9 | 1 | 74* | 3 | -18
Cc1cccc(-n2c(=S)[nH]c3c(oc4ccccc43)c2=O)c1 | -3 | -7 | 62* | 1 | -5
Cc1ccc2c(c1)C1NC(=S)NC(C)(O2)C1C(=O)Nc1ccc(Cl)cc1 (centres undefined) | 1 | 4 | 7 | 51* | -5
CCCC(=O)NC(c1ccccc1Cl)c1ccc2cccnc2c1O (centres undefined) | 3 | -14 | -2 | 71* | 8
Cc1[nH]nc(Nc2ccc(Br)cc2)c1[N+](=O)[O-] | -2 | -13 | 125* | 4 | -3
Cc1cccc(C)c1Nc1nnc(SCc2nc3ccccc3s2)s1 | -10 | -3 | 18 | 2 | 9
CCc1ccccc1NNC(=O)c1snnc1C | 14 | -5 | 2 | -1 | 0
SMILES | Platelet DG rel | p-CIP stab down | AHR act | HIF act | PolyA inh
COc1ccccc1NC(=O)CN(C)S(=O)(=O)c1cccc2cccnc12 | -4 | 1 | 8 | 29* | -3
Cc1cc(C)c(S(=O)(=O)Nc2cc(SCC(=O)O)c(O)c3ccccc23)cc1C | -6 | -1 | 61* | -1 | 7
CC(=O)Nc1cccc(NC(=O)CSc2ncc(C(=O)Nc3ccccc3)c(=O)n2C)c1 | 5 | x | 16 | 8 | 3
O=C(Nc1ccc(-c2nc3ccccc3o2)cc1)c1ccc(N2CCOCC2)c([N+](=O)[O-])c1 | 1 | -18 | 54* | 0 | -11
CCOc1ccc(NC(=O)C2CCN(S(=O)(=O)c3ccc4c(c3)N(C(C)=O)CCO4)CC2)cc1 | -8 | -2 | 0 | 25* | 9
O=C(CN1CCN(c2ccc(F)cc2)CC1)Nc1ccccc1[N+](=O)[O-] | -4 | -4 | 1 | 0 | 16
O=C(Nc1cccc(C(F)(F)F)c1)c1cccnc1NCCc1ccccc1 | 5 | 14 | 5 | 0 | 3
O=C(CCn1c(=O)oc2ccccc21)Nc1cccc(Br)c1 | -5 | -6 | 4 | 0 | 8
Cc1ccc(C(=O)c2ccc(C)cc2)cc1 | -37 | -10 | 2 | 1 | 8
CCOC(=O)c1[nH]c2ccccc2c1NC(=O)CC | 1 | -4 | 60* | 0 | -1
COc1cc(Cl)c(C)cc1NC(=O)COC(=O)c1cnc(C)cn1 | 7 | 11 | 8 | 0 | -5
COc1ccc(OCC(=O)Nc2cc(-c3nn(C)c(=O)c4ccccc34)ccc2N2CCOCC2)cc1 | 5 | -2 | 0 | 0 | -6
COc1ccc(C(=O)Nc2cccc(C)c2)cc1 | 56* | -8 | 0 | 1 | 16
C#CC1(NC(=O)NC(C)C)CCCCC1 | 0 | 1 | 0 | 0 | 33
Cc1ccc(-c2nnc(NCCCO)c3ccccc23)cc1 | -1 | -9 | 2 | -23 | 13
Oc1[nH]c2ccccc2c1/C=N/N1CCCCC1 | 8 | 1 | 35 | 0 | 7
C=CCOc1nc(-c2ccccc2Cl)nc2ccccc12 | 18 | -1 | 25 | 63* | -15
O=C(N/N=C\c1cc2c(cc1[N+](=O)[O-])OCO2)c1cccs1 | x | -8 | x | x | x
COc1cc(OC)c2nc(C)c3c(c2c1)N(c1ccc(O)cc1)CC3 | -1 | -10 | 41 | 16* | 12
COc1ccc(CC(=O)N2CCN(C(=O)Cc3ccc(OC)cc3)CC2)cc1 | -2 | -11 | 1 | 365* | 1
CCOc1ccc(CN2CCN(Cc3cccn3-c3nccs3)CC2CCO)cc1 (centres undefined) | -5 | -15 | 4 | 0 | 15
O=C(NCCCc1ccccc1)c1ccc(-n2cncn2)c([N+](=O)[O-])c1 | -1 | x | 13 | 0 | 34
CN1/C(=C\C(=O)c2cccs2)Sc2ccccc21 | -5 | -66 | 77* | 1 | -14
Cc1ccc(C(C)C)c(OCC(=O)OCC(=O)NC2CCS(=O)(=O)C2)c1 (centres undefined) | 3 | x | -1 | -1 | -6
Cc1nn(-c2ccc(Br)cc2)c(=O)c2ccccc12 | -6 | -9 | 57* | 3 | -21
O=C(CSc1ccc2nnc(-c3ccccn3)n2n1)Nc1nccs1 | -4 | 6 | 55* | 0 | -4
CCOc1ccccc1-c1nc(C(N)=O)c2[nH]c(=O)n(-c3ccc(F)cc3)c2n1 | -9 | -22 | 72* | 0 | -16
Cn1c(SCC(=O)NCc2ccc3c(c2)OCO3)ncc(C(=O)Nc2ccc(F)cc2)c1=O | 5 | x | 49* | 1 | 3
COc1cc(/C=C(/C#N)c2nc3ccccc3[nH]2)ccc1OC(=O)c1ccco1 | 16 | -59 | 60* | 1 | 9
